Experiments:
Conditions in all cases: concentration: 1 μM, replicates: in singlicate; n = 1
RIPK2 = system: RIPK2
RIPK4 = system: RIPK4
RIPK5 = system: RIPK5
ROCK1 = system: ROCK1
ROCK2 = system: ROCK2
ROS1 = system: ROS1
[1] = system: RPS6KA4(Kin.Dom.1-N-terminal)
[2] = system: RPS6KA4(Kin.Dom.2-C-terminal)
[3] = system: RPS6KA5(Kin.Dom.1-N-terminal)
[4] = system: RPS6KA5(Kin.Dom.2-C-terminal)
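Further: KINOMEscan kinase panel screen.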

Structure (SMILES) | %Inh (RIPK2) [%] | %Inh (RIPK4) [%] | %Inh (RIPK5) [%] | %Inh (ROCK1) [%] | %Inh (ROCK2) [%] | %Inh (ROS1) [%] | %Inh [1] [%] | %Inh [2] [%] | %Inh [3] [%] | %Inh [4] [%]
Nc1n[nH]c2nnc(-c3ccccc3)c(-c3ccccc3)c12 [GW554060] | 0 | 0 | 0 | 31 | 31 | 14 | 10 | 0 | 12 | 0
C[C@@H]1CC[C@H](C(=O)NC2CCCCC2)CN1c1cc(-c2ccc3c(N)n[nH]c3c2)nc(N)n1 [GSK2291363] | 5 | 29 | 0 | 94.4 | 93.1 | 28 | 5 | 0 | 32 | 0
CCn1c(-c2ccoc2)nc2cnccc21 [SB-733887] | 6 | 30 | 0 | 0 | 23 | 0 | 0 | 0 | 9 | 0
CC(C)(C)c1ccc(C(=O)Nc2cn3cc(-c4ccccc4)ccc3n2)cc1 | 16 | 0 | 2 | 0 | 63 | 0 | 6 | 0 | 0 | 18

Reference: article PMC5540273 (PLoS ONE, 2017)
